From PubChem BioAssay (NCATS) come the findings set out here.

Inconclusive results are not listed. A call without a number means that no potency is given here. The source made the active and inactive calls. Calls follow the shape of the dose curve; as a rule, active = well fitted curve in the direction sought with a large enough effect; inconclusive = small, poorly fitted or top-dose-only effect, or another doubt; inactive = no such curve, though single readings can be large; an effect the other way counts as inactive or inconclusive.

The target in the first assay is Aldehyde dehydrogenase, mitochondrial (Homo sapiens) (UniProt P05091). As to the kind of experiment: qHTS for Inhibitors of the Aldehyde Dehydrogenase Family (ALDH2) Primary screen (AID 2061308). Also: nearly all actives have a fitted effect of over 55% in size. As to conditions: ALDH2 enzyme inhibition qHTS, 1536-well; series mostly up to 56 µM. (In general: In qHTS, concentration-response curves come from the screen itself.)
With `COc1ccc(C2=Nn3c(nnc3-c3ccc(OC)c(OC)c3)SC2)cc1`, the Potency result is “inactive”.

Consider `O=[S+]([O-])(c1ccc2c(c1)OCCO2)N1CCN([S+](=O)([O-])c2ccc(F)cc2Cl)CC1`, for which the Potency result was “inactive”.

Regarding `Cc1ccc(NS(=O)(=O)c2ccc3c(c2)CCC(C)(C)O3)cc1C`, the Potency result is “inactive”.

Turning to `O=C(c1c(F)cccc1F)N1CCN(S(=O)(=O)c2ccc3c(c2)OCCO3)CC1`, the Potency result is “inactive”.

For `CCOc1ccc(CCNC(=O)c2ccc3ccccc3n2)cc1OCC`, the Potency entry was “inactive”.

`CCOc1ccc(CCNC(=O)c2ccc3[nH]ccc3c2)cc1OCC`: the Potency result is “inactive”.

On to `COc1ccc(Nc2nc(C#N)nc(NC3CCCC3)n2)cc1`, for which the Potency result was “inactive”.

In the case of `O=C1c2ccccc2C(=O)N1c1nccs1`, the Potency result was “inactive”.

Turning to `CCN1CCCC1Cn1c(-c2ccccc2)nc2c(NCc3ccccc3)nc(C)nc21` (stereo not given), the Potency entry was “inactive”.

`Cc1ccc(S(=O)(=O)Nc2ccccc2C(=O)Nc2nc(-c3ccccc3)co2)cc1`: the Potency entry is “inactive”.

Take `FC(F)(F)c1ccccc1-c1nc(NCc2ccc(-c3ccc(Cl)cc3)cc2)c2ccccc2n1`: the Potency result is “inactive”.

On to `CC(=O)Nc1sc2c(c1-c1ccc(Cl)cc1)CCNC2`, for which the Potency result was “inactive”.

Take `COc1cccc(CNc2ccc(S(=O)(=O)Nc3nc4c(C)cccc4s3)cc2)c1O`: the Potency result is “inactive”.

As to `Cc1ccc(CNc2nc(-c3ccccc3C(F)(F)F)nc3ccccc23)cc1`, the Potency entry is “inactive”.

In the case of `COc1ccc(C2c3c(n(Cc4ccccc4)cnc3=N)Oc3ccc4ccccc4c32)cc1OC` (stereo not given), the Potency entry was “inactive”.

Turning to `Cc1cnc(NC(=O)c2cc(S(=O)(=O)N(C)C)ccc2N2CCCC2)s1`, the Potency result is “inactive”.

For the compound `N#CN1CCC(NS(=O)(=O)c2ccc(C(F)(F)F)cc2)C1` (stereo not given), the Potency result is “inactive”.

Turning to `COc1ccc(OC)c(C2=Nn3c(nnc3-c3ccccc3C)SC2)c1`, the Potency result is “inactive”.

In the case of `Cc1c(P(=S)(c2ccccc2)c2ccccc2)[n+]2ccccc2n1CCc1ccccc1`, the Potency entry is “inactive”.

For the compound `Cc1ccc(CN(C)c2ncnc3ccc(-c4ccc(C(=O)O)o4)cc23)o1`, the Potency result is “inactive”.

`Cc1ccc(NS(=O)(=O)c2ccc3c(c2)N(C)C(=O)CO3)cc1C`: the Potency entry is “inactive”.

`CCC[C@@H]1C[C@@H](C(=O)N[C@H](C(C)Cl)[C@H]2O[C@H](SC)[C@H](O)[C@@H](O)[C@H]2O)N(C)C1` (stereo not given in full): the Potency result was “inactive”.

As to `CN(Cc1ccccc1)C(=O)C1CCN(Cc2cccc3ccccc23)CC1`, the Potency entry was “inactive”.

Turning to `COCC1CCCN(C(=O)CC(c2ccc3c(c2)OCO3)c2c(O)cc(OC)cc2OC)C1` (stereo not given), the Potency entry is “inactive”.

As to `c1csc(CNc2ncnc3ccc(-c4ccc5c(c4)OCCO5)cc23)c1`, the Potency entry was “inactive”.

For `O=C1NC(=O)/C(=C/c2cccn2-c2ccc(P(=O)(O)O)cc2)N1`, the Potency entry was “inactive”.

For `O=C(COC(=O)CNC(=O)c1ccccc1Cl)Nc1cc(C(F)(F)F)ccc1Cl`, the Potency result was “inactive”.

In the case of `O=C(O)c1ccc(O)c2ncc(-c3n[nH]nc3-c3ccccc3)cc12`, the Potency result is “inactive”.

Turning to `COc1ccc(C[C@H](C(=O)O)N2C(=O)c3ccc(C(=O)O)cc3C2=O)cc1`, the Potency entry is “inactive”.

On to `Cn1nnnc1Sc1ncnc2scc(-c3cccc(Cl)c3)c12`, for which the Potency result was “inactive”.

Turning to `CC(=O)Nc1sc2c(c1-c1nc3ccccc3s1)CC(C)NC2` (stereo not given), the Potency result was “inactive”.

Take `N#Cc1ccccc1Nc1ncc(-c2cccc3ccccc23)o1`: the Potency result is “inactive”.

With `Cc1ccc(NS(=O)(=O)c2ccc3c(c2)CCCC(=O)N3)cc1C`, the Potency entry was “inactive”.

With `COc1cccc(C2c3c(ncn(-c4ccc(C(C)(C)C)cc4)c3=N)Oc3ccc4ccccc4c32)c1` (stereo not given), the Potency result was “inactive”.

Regarding `Cc1cnc(-c2ccccc2C(C)C)nc1NCc1ccc(-c2cccc(S(N)(=O)=O)c2)cc1`, the Potency result was “inactive”.

With `COc1cc(OC)cc(C2=Nn3c(nnc3-c3ccccc3OC)SC2)c1`, the Potency entry was “inactive”.

Take `O=S(=O)(Nc1nccs1)c1ccc(NCc2cc(F)ccc2O)cc1`: the Potency result was “inactive”.

Consider `O=C(Nc1ccc(Cl)c(Cl)c1)Nc1nc(-c2ccncc2)cs1`, for which the Potency entry was “inactive”.

For the compound `Cc1ccc(OCCn2c(CCNC(=O)C3CCOCC3)nc3ccccc32)cc1`, the Potency result was “inactive”.

`COc1ccc2nc(-c3ccccc3OCc3ccccc3)sc2c1`: the Potency entry was “inactive”.

The next assay concerns the target Retinaldehyde dehydrogenase 3 (Homo sapiens) (UniProt P47895). As to the kind of experiment: qHTS for Inhibitors of the Aldehyde Dehydrogenase Family (ALDH1A3) Primary screen (AID 2061315). Conditions: ALDH inhibition qHTS; series mostly up to 56 µM.
For the compound `COc1ccc(C2=Nn3c(nnc3-c3ccc(OC)c(OC)c3)SC2)cc1`, the Potency entry is “inactive”.

Take `O=[S+]([O-])(c1ccc2c(c1)OCCO2)N1CCN([S+](=O)([O-])c2ccc(F)cc2Cl)CC1`: the Potency result is “inactive”.

`Cc1ccc(NS(=O)(=O)c2ccc3c(c2)CCC(C)(C)O3)cc1C`: the Potency entry is “inactive”.

Regarding `O=C(c1c(F)cccc1F)N1CCN(S(=O)(=O)c2ccc3c(c2)OCCO3)CC1`, the Potency result was “inactive”.

As for `CCOc1ccc(CCNC(=O)c2ccc3ccccc3n2)cc1OCC`, the Potency result was “inactive”.

With `CCOc1ccc(CCNC(=O)c2ccc3[nH]ccc3c2)cc1OCC`, the Potency result is “inactive”.

As for `COc1ccc(Nc2nc(C#N)nc(NC3CCCC3)n2)cc1`, the Potency result is “inactive”.

With `O=C1c2ccccc2C(=O)N1c1nccs1`, the Potency result is “inactive”.

With `CCN1CCCC1Cn1c(-c2ccccc2)nc2c(NCc3ccccc3)nc(C)nc21` (stereo not given), the Potency entry was “inactive”.

In the case of `Cc1ccc(S(=O)(=O)Nc2ccccc2C(=O)Nc2nc(-c3ccccc3)co2)cc1`, the Potency result was “inactive”.

For `FC(F)(F)c1ccccc1-c1nc(NCc2ccc(-c3ccc(Cl)cc3)cc2)c2ccccc2n1`, the Potency result was “inactive”.

For `CC(=O)Nc1sc2c(c1-c1ccc(Cl)cc1)CCNC2`, the Potency entry was “inactive”.

Regarding `COc1cccc(CNc2ccc(S(=O)(=O)Nc3nc4c(C)cccc4s3)cc2)c1O`, the Potency entry was “inactive”.

Regarding `Cc1ccc(CNc2nc(-c3ccccc3C(F)(F)F)nc3ccccc23)cc1`, the Potency entry is “inactive”.

Consider `COc1ccc(C2c3c(n(Cc4ccccc4)cnc3=N)Oc3ccc4ccccc4c32)cc1OC` (stereo not given), for which the Potency result is “inactive”.

`Cc1cnc(NC(=O)c2cc(S(=O)(=O)N(C)C)ccc2N2CCCC2)s1`: the Potency entry was “inactive”.

Regarding `N#CN1CCC(NS(=O)(=O)c2ccc(C(F)(F)F)cc2)C1` (stereo not given), the Potency entry was “inactive”.

Consider `COc1ccc(OC)c(C2=Nn3c(nnc3-c3ccccc3C)SC2)c1`, for which the Potency result is “inactive”.

For the compound `Cc1c(P(=S)(c2ccccc2)c2ccccc2)[n+]2ccccc2n1CCc1ccccc1`, the Potency entry is “inactive”.

With `Cc1ccc(CN(C)c2ncnc3ccc(-c4ccc(C(=O)O)o4)cc23)o1`, the Potency result is “inactive”.

Take `Cc1ccc(NS(=O)(=O)c2ccc3c(c2)N(C)C(=O)CO3)cc1C`: the Potency entry is “inactive”.

With `CCC[C@@H]1C[C@@H](C(=O)N[C@H](C(C)Cl)[C@H]2O[C@H](SC)[C@H](O)[C@@H](O)[C@H]2O)N(C)C1` (stereo not given in full), the Potency entry was “inactive”.

Turning to `CN(Cc1ccccc1)C(=O)C1CCN(Cc2cccc3ccccc23)CC1`, the Potency entry was “inactive”.

Turning to `COCC1CCCN(C(=O)CC(c2ccc3c(c2)OCO3)c2c(O)cc(OC)cc2OC)C1` (stereo not given), the Potency entry is “inactive”.

Turning to `c1csc(CNc2ncnc3ccc(-c4ccc5c(c4)OCCO5)cc23)c1`, the Potency entry was “inactive”.

For the compound `O=C1NC(=O)/C(=C/c2cccn2-c2ccc(P(=O)(O)O)cc2)N1`, the Potency entry is “inactive”.

On to `O=C(COC(=O)CNC(=O)c1ccccc1Cl)Nc1cc(C(F)(F)F)ccc1Cl`, for which the Potency entry is “inactive”.

`O=C(O)c1ccc(O)c2ncc(-c3n[nH]nc3-c3ccccc3)cc12`: the Potency result was “inactive”.

`COc1ccc(C[C@H](C(=O)O)N2C(=O)c3ccc(C(=O)O)cc3C2=O)cc1`: the Potency result was “inactive”.

For `Cn1nnnc1Sc1ncnc2scc(-c3cccc(Cl)c3)c12`, the Potency entry is “inactive”.

For `CC(=O)Nc1sc2c(c1-c1nc3ccccc3s1)CC(C)NC2` (stereo not given), the Potency result was “inactive”.

With `N#Cc1ccccc1Nc1ncc(-c2cccc3ccccc23)o1`, the Potency entry was “inactive”.

Take `Cc1ccc(NS(=O)(=O)c2ccc3c(c2)CCCC(=O)N3)cc1C`: the Potency result was “inactive”.

On to `COc1cccc(C2c3c(ncn(-c4ccc(C(C)(C)C)cc4)c3=N)Oc3ccc4ccccc4c32)c1` (stereo not given), for which the Potency entry is “inactive”.

Take `Cc1cnc(-c2ccccc2C(C)C)nc1NCc1ccc(-c2cccc(S(N)(=O)=O)c2)cc1`: the Potency entry was “inactive”.

Consider `COc1cc(OC)cc(C2=Nn3c(nnc3-c3ccccc3OC)SC2)c1`, for which the Potency entry was “inactive”.

Turning to `O=S(=O)(Nc1nccs1)c1ccc(NCc2cc(F)ccc2O)cc1`, the Potency result is “inactive”.

For the compound `O=C(Nc1ccc(Cl)c(Cl)c1)Nc1nc(-c2ccncc2)cs1`, the Potency entry was “inactive”.

In the case of `Cc1ccc(OCCn2c(CCNC(=O)C3CCOCC3)nc3ccccc32)cc1`, the Potency entry was “inactive”.

Turning to `COc1ccc2nc(-c3ccccc3OCc3ccccc3)sc2c1`, the Potency entry was “inactive”.
